Changes are numbered by the printed parent chain. Whole data set: some 24,000 sequences, median “enrichment r” near 0.99, cut for the highest 2% near 3.7. The list comes from a sample in which the highest values are over-represented; it also holds similar and randomly drawn sequences.

To fix the notation:
T1: UNK ZnF1-3 (human, UniProt Q9C0B0 31-174)
T1 sequence: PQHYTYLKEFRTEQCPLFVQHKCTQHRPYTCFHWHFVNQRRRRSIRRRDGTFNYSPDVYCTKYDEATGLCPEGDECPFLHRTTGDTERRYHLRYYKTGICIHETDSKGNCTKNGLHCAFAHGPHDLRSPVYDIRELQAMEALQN

B1: chr17:24706804:24706805:+_ENSMUSG00000032855_ENSMUST00000035565|mus_hu|FALSE|FALSE (ssRNA)
RNA: GGGAGUUCUACAGUCCGACGAUCGCAGCCGGGCACGAAGGUGGCCACCAGGGCAGGGCAGACAUUCUCAAAGCGGGCGCUGACACUGCCCCCAGGCCAGCGAGCCGUGGCCGUGGCGUUGGCACCAGAGUCCACCUGGAGCACCAACAGAGGAUUGAGCAUCA
B2: chr7:17149110:17149111:-_ENSMUSG00000058230_ENSMUST00000075845|mus_hu|FALSE|FALSE (ssRNA)
RNA: GGGAGUUCUACAGUCCGACGAUCAAUAUCCAUGUAUACAGAUUCCUCCAGCCACUGGUAGAAAUCCUCAUUCAUAAUAAAACUACGGGCCUCUUCCCAAGGCUUUCCGGGAGUUAUGAAAGGAGAAGUCUCCAGGUUUUCUUUCAACAGAGGAUUGAGCAUCA
B3: chr12:8504966:8504967:-_ENSMUSG00000054364_ENSMUST00000067384|mus_hu|FALSE|FALSE (ssRNA)
RNA: GGGAGUUCUACAGUCCGACGAUCACAAGUGUGGUCAGAAUGCUACUGUCGUAUGCAAAUGACGAGUGCAUUAAGUGUCAAACAAUGAAACAAUUGUGCAAAGAAUAAAAAAACAAAUUUUAGCCUUUAAAUAAAUCAAAUAACCAACAGAGGAUUGAGCAUCA
B4: chr5:141234466:141234467:-_ENSMUSG00000000149_ENSMUST00000000153|mus_hu|FALSE|FALSE (ssRNA)
RNA: GGGAGUUCUACAGUCCGACGAUCUAAUAAAAAAGACAAUAAGGAUUAACAGUGAAAUUAAAAUUAAAAAAUACAAAAGCCUAAGGUUCUGGAGACAAAACUGACUAGAGUCUAUGUGUAGCCAAGUUGUGAAUGACAGUUUAGCAACAGAGGAUUGAGCAUCA
B5: chr5:141234466:141234467:-_ENSMUSG00000000149_ENSMUST00000000153|mus_hu|motif|central (ssRNA)
RNA: B4 RNA with U81G, A82G
B6: 83879064_83879184_615_CDS_ENSMUSG00000030016_ENSMUST00000032088|mouse|control|control (ssRNA)
RNA: GGGAGUUCUACAGUCCGACGAUCUGGAGUUAUAUGAGACUCAUCAUCCCACCGACUACCAUGAGGCUUCCCCUUCUUUUGUUGUGCUUCAGGAAAAUCCAAUUUUUCUUUGGUUAAUCUUGGAUCGGUUCGGUGUUGAGUUACCAACAGAGGAUUGAGCAUCA
B7: chrX:20248820:20248821:+_ENSMUSG00000001924_ENSMUST00000001989|mus_mus|mus_mus_mus_hu_True|58_98 (ssRNA)
RNA: GGGAGUUCUACAGUCCGACGAUCGGCGAAGUCCGUCAUCACAAAGUCAGGUUCUGCCAGUGAGGCCACCAAGGAUUUAAAACUAAUCUUCUUAGGUACUUUGACCUGACUGACGAUGCCUCCACGGAUGUAGUCGGAGAAGUUCAACAGAGGAUUGAGCAUCA
B8: chr17:35253193:35253194:-_ENSMUSG00000024387_ENSMUST00000025246|mus_mus|FALSE|FALSE (ssRNA)
RNA: GGGAGUUCUACAGUCCGACGAUCGGCCUUUUCUUCCUUUAUUUCAUAUUCCCACCACAGUAACAAUUCCUUUAAUUUAAACUAAAAACCAUAGACUUCCUGAAAGGGUGGCAGCAGAGGAAUGGUGGUGUCACAGACAGAGGGCAACAGAGGAUUGAGCAUCA
B9: chr16:45382771:45382772:-_ENSMUSG00000022661_ENSMUST00000163230|mus_mus|mus_mus_mus_hu_True|18_48 (ssRNA)
RNA: GGGAGUUCUACAGUCCGACGAUCCUGGGUCAUGUUAUAAGACAAAUGGACAGGGAGGGCAUGCUUCUCAAAAAAUGUGAGCUAUUGACUAAGACUAACAAUAUUUAUCUAGCUAUAUAAAAAUAAGAAAUGAAUAAGUUAAGACAACAGAGGAUUGAGCAUCA
B10: chr16:45382771:45382772:-_ENSMUSG00000022661_ENSMUST00000163230|mus_mus|mus_mus_mus_hu_True|1_18 (ssRNA)
RNA: B9 RNA with A87U, G137A, U138C, U139A, A140U, A141U, G142A, A143C
B11: chr16:45382771:45382772:-_ENSMUSG00000022661_ENSMUST00000163230|mus_mus|mus_mus_mus_hu_True|18_98 (ssRNA)
RNA: B9 RNA with A38G, A39G, A41C, A43C, A87U
B12: chr16:45382771:45382772:-_ENSMUSG00000022661_ENSMUST00000163230|mus_mus|mus_mus_mus_hu_True|1_48 (ssRNA)
RNA: GGGAGUUCUACAGUCCGACGAUCCUGGGUCAUGUUAUAAGACAAAUGGACAGGGAGGGCAUGCUUCUCAAAAAAUGUGAGCUAUUGACUAAGACUAACAAUAUUUAUCUAGCUAUAAAAAUAAGUUAAAUGAAUAAACAUUACCAACAGAGGAUUGAGCAUCA
B13: chr16:45382771:45382772:-_ENSMUSG00000022661_ENSMUST00000163230|mus_mus|mus_mus_mus_hu_True|18_18 (ssRNA)
RNA: B9 RNA with A87U
B14: chr16:45382771:45382772:-_ENSMUSG00000022661_ENSMUST00000163230|mus_mus|mus_mus_mus_hu_True|18_58 (ssRNA)
RNA: B9 RNA with G80A, U84C, G86C, A87U
B15: chrX:12734859:12734860:+_ENSMUSG00000031010_ENSMUST00000089302|mus_hu|motif|central (ssRNA)
RNA: GGGAGUUCUACAGUCCGACGAUCAUCACUGGCAGAGCCACGGACUACUUUCUUUGUGUGAAAUCCUGUAGUAAAGAGGAACCGGGCAGCAAGUUGAAUACUGAUCAUAGUGAUUUCUUCUGCUUCAGGCAACAGGUGAUCUUGCAACAGAGGAUUGAGCAUCA
B16: chr8:21961785:21961786:+_ENSG00000158863_ENST00000289921|hu_mus|FALSE|FALSE (ssRNA)
RNA: GGGAGUUCUACAGUCCGACGAUCCCAUGCAAAUGCCAAAGUGCAUUGAGUAUUGCCCAGCCUCUCAAACGAGUACAAAUCUCAAGUGUAGACCCACUCCACCAAGAUCUGCUCCUGUCCCACACCAGCACCCAUGUGUACUCACAACAGAGGAUUGAGCAUCA
B17: 131934741_131943559_139_3pUTR_ENSG00000108010_ENST00000331244|human|control|control (ssRNA)
RNA: GGGAGUUCUACAGUCCGACGAUCUUCUUUAGCUAACUCUGCCAUAACUUCGUUCAUCUGUGCACACUGUGGAGCCCAUGGUGCCCAGAAAUGGACCACAAGGAGGGACUUGGCUUUGAGGCGCAGCAGCUCCUCAAACUGCCCCAACAGAGGAUUGAGCAUCA
B18: 88753824_88753944_1043_CDS_ENSMUSG00000053333_ENSMUST00000065694|mouse|control|control (ssRNA)
RNA: GGGAGUUCUACAGUCCGACGAUCGGCAAAAUUACAGUCCUCCUUCCAGUCUAUGAUGCGGCAGAUGAACAGCGUGUUGGCAAAGUCUUUAGGUCGGGUCAUGAAGUCCUGGGGACAGUCCUUGAGAGGUACGUAAAUUCUAGGCAACAGAGGAUUGAGCAUCA
B19: chr5:108714581:108714582:-_ENSG00000198961_ENST00000361557|hu_hu|FALSE|FALSE (ssRNA)
RNA: GGGAGUUCUACAGUCCGACGAUCUGAAAGACCAGUGUAUGCCUCUGCCUCUCUGUUUUCCAACUCAAAUACUGUAUUGCCUAAUGAUUCCUGGUAUCUACUACCUUCCACGACUUCUGCAGAAAGUUGAAGAUGGUCAUUAUCCAACAGAGGAUUGAGCAUCA
B20: chr15:31520727:31520728:-_ENSMUSG00000022234_ENSMUST00000022842|mus_mus|FALSE|FALSE (ssRNA)
RNA: GGGAGUUCUACAGUCCGACGAUCAGUUUAUUCUUCAGAUUCUCCAGGCUUACGGAUGUCAUCAAUCUUCAGAAUCAUCCUAACCAUCUGGGUGGCAAGAGAGAUCUGCUGCUUUUUGCCAAUCAAGGUUUCUAUGACAUGCUGCAACAGAGGAUUGAGCAUCA
B21: 86370578_86370698_3324_CDS_ENSMUSG00000021244_ENSMUST00000021670|mouse|control|control (ssRNA)
RNA: GGGAGUUCUACAGUCCGACGAUCUGGCCUCACAAACACCCUGUCCCGGUUGCCUUCUCCUCUGUUCAUUUUCUCACGACUGUCUUCUCUUCUACCCAUCAUUUUAUCAUGGAAAUCUUCUUGCUUGACCAGACCUGGACCACGCAACAGAGGAUUGAGCAUCA
B22: chr7:26236612:26236613:-_ENSG00000122566_ENST00000356674|hu_mus|motif|central (ssRNA)
RNA: GGGAGUUCUACAGUCCGACGAUCAACAAACAGCUUCUUCACAGUCACAUGGGCUCCUGGUUUUCCAGACUCCUCUCUUGCGGCAGCACGUUUUGGCUCAACUACCCUGCCAUCAAUGGAAUGGGGCCUUGCAGCCAUGGCAGCCAACAGAGGAUUGAGCAUCA

In the experiment the target is T1, UNK ZnF1-3. Kind of experiment: nsRBNS (natural sequence RNA bind-n-seq); RBNS binding buffer (assumed for nsRBNS): 25 mM Tris pH 7.5, 150 mM KCl, 3 mM MgCl2, 0.01% Triton X-100, 500 ug/ml BSA, 20 U/ml SUPERase-In, 4 C; UNK is unkempt and MSI1 is Musashi-1; names of the RNAs are library labels; protein concentration not given here; high values mean tight binding.
Molecule B1 came in with a binding signal of 0.934 enrichment R.

B2 showed a binding signal of 0.85 enrichment R.

As to B3, the binding signal amounted to 2.25 enrichment R.

The molecule B4 had a binding signal of 9.17 enrichment R.

Take B5: the binding signal was 13.3 enrichment R.

Regarding B6, the binding signal turned out to be 0.468 enrichment R.

B7 registered a binding signal of 0.876 enrichment R.

B8: the binding signal is 1.66 enrichment R.

Molecule B9 had a binding signal of 5.66 enrichment R.

For B10, the binding signal worked out at 2.42 enrichment R.

Take B11: the binding signal came out at 5.27 enrichment R.

In the case of B12, the binding signal was 3.57 enrichment R.

Molecule B13 returned a binding signal of 5.7 enrichment R.

Turning to B14, the binding signal turned out to be 7.97 enrichment R.

The molecule B15 yielded a binding signal of 1.47 enrichment R.

The molecule B16 yielded a binding signal of 1.22 enrichment R.

Molecule B17 displayed a binding signal of 0.775 enrichment R.

In turn, B18 displayed a binding signal of 1.63 enrichment R.

Regarding B19, the binding signal stood at 0.745 enrichment R.

B20 showed a binding signal of 0.637 enrichment R.

On to B21, for which the binding signal was 0.682 enrichment R.

B22 returned a binding signal of 0.995 enrichment R.

The values above are taken from publication PMC12136788.
